SRC1 inh – human NCOA1 inhibition | inhibition, % at 3.6 µM | Q15788 | HEK293 GAL4-SRC1 luciferase reporter, luminescence | AID 588354 | 360,000 compounds, 0.12% hits;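 active = inhibition above the campaign mean plus 3 SD, with each screening campaign given its own cutoff, cut at about 60% in these data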;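 note: 0% = DMSO treated cells and 100% = gossypol at 36 µM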
Efflux pump mplx – blocks antifungal efflux pumps in multiplex yeast assay; S. cerevisiae Candida pump triplex, Nile Red efflux; inhibition, % at 10 µM; 330,000 compounds, 0.44% hits;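 active = plate passing quality check with inhibition over a set limit, or well fluorescence over plate mean plus 4 SD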;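 note: Nile Red retained in pooled yeast measured as flow cytometry median fluorescence; 0% = buffer negative control and 100% = Enniatin B positive control; higher means more Nile Red kept so more efflux inhibition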
NCOA2 inhibitor – inhibits human steroid receptor coactivator 2; Q15596; 370,000 compounds, 0.17% hits; inhibition, % at 9 µM; HEK293 GAL4-SRC2 luciferase reporter, luminescence;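 active = inhibition above the mean inhibition of all tested compounds plus 3 SD, set per campaign, cut at about 52% in these data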;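 note: 0% = DMSO treated cells and 100% = cells given Gossypol at 36 µM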
NCOA3 inh – inhibitors of human steroid receptor coactivator 3 (SRC3) | Q9Y6Q9 | HEK293 GAL4-SRC3 luciferase reporter, luminescence | inhibition, % at 3.6 µM | 360,000 compounds, 0.17% hits;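 active = inhibition above a per-campaign cutoff, the mean of all compounds plus 3 SD, cut at about 60% in these data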;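 note: 0% = DMSO-treated cells and 100% = gossypol-treated cells at 36 µM; higher means less SRC3-driven luciferase light from the GAL4 reporter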
NR2F2 inh – NR2F2 (human) inhibition, primary screen. inhibition, % at 8.6 µM. HEK293T NGFI-A luciferase reporter, luminescence. P24468. AID 686940. 370,000 compounds, 0.7% hits;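 active = inhibition above a per-plate cutoff, mean inhibition of test wells between control levels plus 3 SD, cut at about 38% in these data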;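 note: cells cotransfected with COUP-TFII expression vector driving the NGFI-A reporter; 0% = median of COUP-TF2 test wells and 100% = reporter-only cells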
NR5A2 inv ag – suppresses constitutive activity of human LRH-1; O00482; HEK293T StAR-luciferase reporter, LRH-1 transfected, 24 h; inhibition, % at 3.6 µM; 360,000 compounds, 0.13% hits; AID 602396;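 active = inhibition above the mean inhibition of all tested compounds plus 3 SD, cut at about 73% in these data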;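 note: 0% = DMSO wells and 100% = reporter-only cells lacking LRH-1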
Target sequence (O00482 whole entry, looked up): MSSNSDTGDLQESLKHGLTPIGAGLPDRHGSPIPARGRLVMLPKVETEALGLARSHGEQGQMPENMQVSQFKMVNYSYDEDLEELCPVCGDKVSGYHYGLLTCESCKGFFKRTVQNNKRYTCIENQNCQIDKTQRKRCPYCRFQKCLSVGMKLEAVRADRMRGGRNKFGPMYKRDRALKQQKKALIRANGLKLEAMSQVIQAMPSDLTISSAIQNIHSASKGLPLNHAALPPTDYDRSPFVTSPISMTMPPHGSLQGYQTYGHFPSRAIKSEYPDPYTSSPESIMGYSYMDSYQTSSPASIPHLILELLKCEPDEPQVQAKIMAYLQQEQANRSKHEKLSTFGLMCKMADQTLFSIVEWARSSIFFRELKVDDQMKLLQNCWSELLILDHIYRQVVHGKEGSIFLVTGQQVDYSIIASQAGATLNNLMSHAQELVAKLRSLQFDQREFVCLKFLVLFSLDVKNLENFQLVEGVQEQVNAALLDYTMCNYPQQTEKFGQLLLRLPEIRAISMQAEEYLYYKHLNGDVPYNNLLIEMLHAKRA
Yeast cmpd fluor – counter-screen for efflux pump inhibitors: compound fluorescence; shares compounds with Efflux pump mplx; S. cerevisiae AD/pABC3, flow cytometry; fluorescence ratio to DMSO, % at 10 µM; 1,700 compounds, 4% hits; AID 588517;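 active = fluorescence ratio to DMSO above its plate's cutoff, the plate mean ratio plus 5 SD, cut at about 210% in these data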;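 note: unstained yeast with no Nile Red so the signal is compound autofluorescence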
CaMdr1 efflux inh – inhibitors of Candida albicans Mdr1 efflux pump; 1,700 compounds, 1% hits; S. cerevisiae AD/CaMDR1, Nile Red efflux, flow cytometry; inhibition, % at 10 µM; shares compounds with Efflux pump mplx; AID 588518; in the data active = inhibition above about 26%;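 note: 0% = DMSO vehicle and 100% = reference inhibitor; higher means more Nile Red retained so more efflux inhibition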
Cdr2 pump inh – blocks the Candida albicans Cdr2 efflux pump in yeast; shares compounds with Efflux pump mplx; S. cerevisiae AD/CaCDR2, Nile Red retention, flow cytometry; Nile Red retention ratio vs DMSO, % at 10 µM; 1,700 compounds, 4% hits; AID 588520; in the data active = Nile Red retention ratio vs DMSO above about 190%;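 note: higher ratio means more blocking of Cdr2 efflux of the dye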
CaCdr1 efflux inh – Candida Cdr1 efflux pump inhibition | 1,700 compounds, 1% hits | S. cerevisiae AD/CaCDR1, Nile Red efflux, flow cytometry | AID 588522 | shares compounds with Efflux pump mplx | inhibition, % at 10 µM;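 active = inhibition above the screen-wide mean plus twice its standard deviation, cut at about 32% in these data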
* hit, by the source's call; . = no result given. A selection: hits, their analogues and other compounds. The true share with any hit is near 1.2%.

SMILES	SRC1 inh	Efflux pump mplx	NCOA2 inhibitor	NCOA3 inh	NR2F2 inh	NR5A2 inv ag	Yeast cmpd fluor	CaMdr1 efflux inh	Cdr2 pump inh	CaCdr1 efflux inh
Cc1ccc(N(Cc2ccccc2)C(=O)c2cccc(S(=O)(=O)N3CCN(C)CC3)c2)cc1	-5.9	0.0	16.9	3.9	-13.5	2.8	.	.	.	.
O=C(NC1CCCc2c1cnn2-c1ccccc1F)c1ccccn1 (centres undefined)	21.2	-0.1	10.6	-47.1	-51.0	-34.2	105.8	0.1	105.1	0.0
CCCCC(CC)Cn1c(O)c(/C=C2\C=NN=C2c2ccccc2)sc1=S (centres undefined)	-0.2	8.3*	20.4	4.6	7.4	-19.1	101.8	0.1	126.8	0.4
O=C(c1cccc(F)c1)N1C2C=CC(C2)C1(C(F)(F)F)C(F)(F)F (centres undefined)	-13.4	0.1	-7.8	9.7	18.5	3.8	.	.	.	.
O=C(O)CSc1cc(NS(=O)(=O)c2ccc(Br)cc2)c2ccccc2c1O	-2.7	-0.2	-34.0	4.3	5.6	13.8	.	.	.	.
Cn1c(-c2ccccc2O)cc2ccccc21	-10.0	0.2*	11.9	-6.1	-19.5	-3.1	99.7	-0.1	103.0	0.0
CC(C)(C)c1ccc(CC(=O)N2CCC2(C)C(=O)Nc2ccc3[nH]ncc3c2)cc1 (centres undefined)	-0.4	.	19.4	-2.2	-2.1	-23.0	.	.	.	.
CCOc1ccccc1/C=C(\NC(=O)c1ccccc1)C(=O)NCCC(=O)O	-24.5	-0.1	-43.5	-0.1	18.9	-13.4	.	.	.	.
c1ccc2nc3c(nc2c1)OCC1CCCCN31 (centres undefined)	-128.1	0.8*	-36.3	-104.0	-46.5	-128.1	95.0	-0.1	95.6	0.1
O=C(O)c1ccc(CSc2nnc(-c3ccncc3)n2-c2ccc(Cl)cc2)cc1	9.6	-0.1	-7.4	8.2	10.2	-6.6	.	.	.	.
COc1ccc(-n2ncc3c2CC(C)(C)CC3NC(=O)c2cn[nH]c2)cc1 (centres undefined)	7.4	-0.3	-4.1	-4.0	11.1	-16.9	97.0	-0.3	82.4	-0.3
CN(CCOc1ccc(Cl)cc1)CC(O)c1ccccc1 (centres undefined)	17.5	2.7	1.4	27.8	-4.2	-13.1	.	.	.	.
CC(C)C(OC(=O)c1ccc(Cl)nc1)C(=O)NC1CCCCC1 (centres undefined)	-2.3	-0.3	-4.2	4.1	2.0	-0.9	.	.	.	.
COc1ccc(/C=C/C(=O)Nc2cc(=O)n(C)c(=O)n2C)cc1	-25.2	15.2*	-12.8	-30.6	-25.2	-85.0	96.9	-0.3	87.9	0.0
CN(C)S(=O)(=O)Oc1ccc(C(=O)Nc2cccc(Cl)c2)cc1	-46.9	0.5	-34.0	-60.7	-18.5	-92.1	.	.	.	.
O=C(C1CCC1)N1CCc2cc(S(=O)(=O)NCCN3CCN(c4ccccc4F)CC3)ccc21	4.7	1.1*	-5.8	0.4	10.1	13.5	86.5	0.0	99.6	-0.2
C/C(=N\NC(=O)COc1ccc(C(C)(C)C)cc1)c1ccc(-n2ccnc2)cc1	-70.6	-0.2	-36.6	-42.1	-23.2	-1.7	.	.	.	.
COc1ccc(CNC(=O)Cn2nc([N+](=O)[O-])c(Br)c2C)cc1	-12.0	0.0	5.4	-21.8	5.9	-10.9	.	.	.	.
Cc1ccc(C(=O)NC(C)c2ccc3c(c2)OCO3)s1 (centres undefined)	0.8	-0.1	10.7	6.0	-5.1	0.3	.	.	.	.
Cc1cc(C(=O)NC2CC(C)(C)Cc3c2cnn3-c2ccc(F)cc2)nn1C (centres undefined)	7.3	-0.1	-3.3	3.0	-3.5	-19.9	.	.	.	.
COc1ccc(/C=C(\C#N)C(=O)Nc2cccc3ncccc23)cc1OC	-9.0	0.2	-36.3	16.2	-5.1	-19.2	97.2	-0.1	97.5	0.0
CCc1ccc(C2=CC(c3cc(Br)ccc3F)n3ncnc3N2)cc1 (centres undefined)	-16.9	0.9*	-0.2	4.7	4.0	-14.1	101.7	-0.1	105.1	0.0
COc1cc(/C(C#N)=C/c2cccc3ccccc23)c([N+](=O)[O-])cc1OC	-1.4	5.5*	-2.4	14.4	-8.7	2.9	101.4	-0.3	91.4	-0.1
CC(C)COC(=O)c1ccccc1N1C(=O)C2C3CCC(C3)C2C1=O (centres undefined)	-8.5	12.6*	-3.4	20.9	-14.7	4.2	104.5	-0.1	94.1	0.1
O=C(CCCCN1CCCCC1)c1ccccc1	-3.5	0.0	-17.9	19.6	14.5	-3.1	.	.	.	.
SMILES	SRC1 inh	Efflux pump mplx	NCOA2 inhibitor	NCOA3 inh	NR2F2 inh	NR5A2 inv ag	Yeast cmpd fluor	CaMdr1 efflux inh	Cdr2 pump inh	CaCdr1 efflux inh
COc1ccc(-n2ncc3c2CC(C)(C)CC3NC(=O)CCn2nc(C)cc2C)cc1 (centres undefined)	-7.2	0.1	3.0	2.9	-4.1	-14.3	.	.	.	.
CC1(C)Cc2c(cnn2-c2ccc(F)cc2)C(NC(=O)c2cnccn2)C1 (centres undefined)	5.4	6.2*	-10.8	15.3	8.9	0.2	97.8	-0.3	100.1	0.0
CSc1ccc(S(=O)(=O)N2CCC(C(=O)N3CCOCC3)CC2)cc1	-5.3	0.0	27.9	2.5	13.9	24.6	.	.	.	.
COc1ccc2sc(-c3ccccc3OC)c(-c3ccc(OCCN4CCOCC4)cc3)c2c1	-0.1	128.3*	.	15.6	.	3.4	106.2	89.4*	93.5	100.3*
COc1cccc(C(C(=O)NC(C)(C)C)N(C(=O)CCC(=O)Nc2cc(C)on2)C2CC2)c1OC (centres undefined)	11.7	0.0	19.3	3.8	-3.8	-15.4	96.6	0.0	100.1	-0.1
COc1cc2c(cc1OC)CN(C(=S)Nc1c(C)cccc1C)CC2	11.1	0.0	-8.5	-1.4	5.0	8.3	.	.	.	.
O=C(CCn1nnc2ccccc21)N1CCN(Cc2ccc3c(c2)OCO3)CC1	.	.	-18.4	.	-3.4	.	.	.	.	.
CC(C)c1ccccc1OS(N)(=O)=O	-0.8	-0.1	6.0	4.3	3.2	-20.9	.	.	.	.
CCOc1ccc(OCCNC(=O)c2cc(C3CC3)nc3c2cnn3C(C)C)cc1	-9.3	.	12.5	-0.8	21.8	-9.5	.	.	.	.
Cc1cccc(C)c1NC(=O)COC(=O)CCc1ccc(S(=O)(=O)N2CCCCC2)cc1	-18.6	18.9*	-7.9	8.6	1.4	12.3	101.1	-0.3	98.1	0.0
CCCCCCCCCCC[N+](C)(C)CC/C=C1/c2ccccc2Sc2ccc(Cl)cc21	-2.1	1.8*	.	-5.2	.	-12.6	146.5	1.1	259.7*	0.4
COc1ccccc1-c1sc2ccccc2c1-c1ccc(OCCN2CCOCC2)cc1	-22.3	0.4	-3.7	4.2	-8.4	-3.2	109.5	-0.3	99.7	-0.1
Cc1occc1C(=O)N(C)CC1CCCN(CCc2ccccc2F)C1 (centres undefined)	-7.2	5.0*	-12.1	15.6	-6.2	13.5	112.7	0.0	89.3	0.1
CCc1nnc(NS(=O)(=O)c2ccc(NC(=S)NC(=O)/C=C/c3ccccc3)cc2)s1	-2.7	5.8*	-2.6	17.1	-16.2	-11.4	113.5	-0.2	122.6	0.1

Assay outcomes: PubChem, several laboratories
